The values that follow come from PubChem BioAssay (NCATS).

Experiment [1] can be described thus: NCATS anti-infectives library activity on HEK293 viability as a counter-qHTS vs the C. elegans viability qHTS (AID 1745854).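 Note: HEK293 cells exposed to compounds for 24 hr before the viability read.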 In a few lines: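 Cytotoxicity in human HEK293 cells is measured by ATP-dependent CellTiter-Glo luminescence following a 24 hr incubation with titrated library compounds at 37C. Top final concentration is 41.7 uM.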
For experiment [2], the target named is Glutathione peroxidase 1 (Homo sapiens) (UniProt P07203). In words: Primary qHTS Assay for Inhibitors of Recombinant Selenoprotein Glutathione Peroxidase 1 (GPX1) (AID 1845191). Note: nearly all actives have a fitted effect of over 65% in size. In a few lines: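 GR-coupled assay: compounds preincubated 30 min at room temperature with GPX1, then reaction started with CHP; final 10 nM GPX1, 1 mM GSH, 0.5 mM CHP, 0.5 mM NADPH, 100 nM GR, 0.01% BSA, pH 7.5 Tris buffer. NADPH fluorescence (340/450 nm) read at 0 and 15 min.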

For experiment [3], the target named is Phospholipid hydroperoxide glutathione peroxidase GPX4 (Homo sapiens) (UniProt P36969). In words: Primary qHTS Assay for Inhibitors of Recombinant Selenoprotein Glutathione Peroxidase 4 (GPX4) (AID 1845192). Note: nearly all actives have a fitted effect of over 65% in size. In a few lines: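 GR-coupled assay: recombinant GPX4 preincubated 30 min with compound at room temperature; final 200 nM GPX4, 1 mM GSH, 0.5 mM cumene hydroperoxide, 0.5 mM NADPH, 100 nM GR, 0.01% BSA, pH 7.5 Tris. NADPH fluorescence (340/450 nm) read at 0 and 15 min.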

A short description of experiment [4]: NCATS anti-infectives library activity on the primary C. elegans qHTS viability assay (AID 1745855; calls by dose curve). Particulars: C. elegans worm area imaging, day 7; at 41.8 µM (top of the series). A digest of the protocol:
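Viability is taken from GFP fluorescence of PE254-GFP-FLuc C. elegans imaged by laser cytometry over 7 days. Ten L1 worms per well grow at 21 °C on TOP10 E. coli capsules with titrated compound; levamisole marks toxicity.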

Experiment [5] is described as follows: Quantitative High-Throughput drug screen in 47 multiple myeloma cell lines against the NCATS MIPE library collection: FR4_PLB cell viability assay (AID 1918924; note: nearly all actives have a fitted effect of over 35% in size; note: potency is the fitted concentration of half-maximal effect). A digest of the protocol: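 Inhibition of cell viability is measured here. Each line was plated at 500 cells per well, treated with MIPE 4.0 drugs, kept 48 hours at 37C, then assayed for ATP content by CellTiter-Glo luminescence.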

Experiment [6] can be described thus: Quantitative High-Throughput drug screen in 47 multiple myeloma cell lines against the NCATS MIPE library collection: Delta47_JCRB cell viability assay (AID 1918925; note: nearly all actives have a fitted effect of over 45% in size; note: potency is the fitted concentration of half-maximal effect). In a few lines:
(§1)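 Primary qHTS used for cherry-picking: cells at 500/well, library compounds for 48 h (37C, 5% CO2), luminescent ATP assay.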

Experiment [7] can be described thus: Quantitative High-Throughput drug screen in 47 multiple myeloma cell lines against the NCATS MIPE library collection: EJM_DSMZ cell viability assay (AID 1918926; note: nearly all actives have a fitted effect of over 30% in size; note: potency is the fitted concentration of half-maximal effect). A digest of the protocol: as §1
Experiment [8] is described as follows: Quantitative High-Throughput drug screen in 47 multiple myeloma cell lines against the NCATS MIPE library collection: AMO1_DSMZ cell viability assay (AID 1918927; note: nearly all actives have a fitted effect of over 30% in size; note: potency is the fitted concentration of half-maximal effect). In a few lines:
as §1

The target in experiment [9] is Metallo-beta-lactamase type 2 (Klebsiella pneumoniae) (UniProt C7C422). The experiment can be described thus: qHTS to identify inhibitors of the New Delhi Metallo-beta-lactamase (NDM): assay validation screen against the NCATS LOPAC Collection (AID 1794843).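 Note: nitrocefin turnover by NDM-1 measured as 485 nm absorbance at plateau.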 In a few lines:
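NDM-1 at 2 nM final in 50 mM HEPES pH 7.0, 1 uM ZnSO4, 0.01% Tween20, preincubated with LOPAC compounds pinned in DMSO; 50 uM nitrocefin (stock) added. Hydrolysis read as absorbance at 485 nm in the plateau phase.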

The target in experiment [10] is Luciferin 4-monooxygenase (Photinus pyralis) (UniProt P08659). In words: Primary firefly luciferase (FLuc) qHTS assay for identification of artifact compounds. (AID 1845220). Note: nearly all actives have a fitted effect of over 60% in size. Particulars: outcome: dose series up to 54.1 µM. A digest of the protocol:
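Titrated compounds were incubated 15 min at RT, protected from light, with luciferin and ATP at 10 uM; reaction started with 10 nM FLuc, luminescence imaged at 5 min, and concentration-response fitted by Hill equation.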

In experiment [11] the test system is Nanoluciferase (engineered Oplophorus gracilirostris luciferase). The experiment can be described thus: Primary Nanoluciferase (NLuc) qHTS assay for identification of artifact compounds. (AID 1845222).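 Note: NLuc secreted into diluted conditioned medium of S16 cells.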 In a few lines:
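qHTS format, against NLuc in S16 cell-conditioned medium. Nano-Glo substrate 1:100 was added after 15 min at room temperature. Luminescence was taken after a further 5 min.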

The nature of experiment [12]: Primary redox qHTS assay for identification of artifact compounds. (AID 1845223). In a few lines: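 Amplex Red (25 uM) and HRP (250 mU/mL) in HBSS, with compounds for 15 min, then 250 uM DTT for 30 min, room temperature, dark. Fluorescence 525/598 nm read; normalized to DMSO and 10 uM DA3003; Hill fit.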

Results filed as inconclusive are left out. Active and inactive are the calls of the source. Unless noted, calls come from the whole dose curve; as a rule, active = well fitted curve in the direction sought with a large enough effect; inconclusive = small, poorly fitted or top-dose-only effect, or another doubt; inactive = no such curve, though single readings can be large; an effect the other way counts as inactive or inconclusive.

Chain of Phospholipid hydroperoxide glutathione peroxidase GPX4 (Homo sapiens) (P36969 whole entry, looked up): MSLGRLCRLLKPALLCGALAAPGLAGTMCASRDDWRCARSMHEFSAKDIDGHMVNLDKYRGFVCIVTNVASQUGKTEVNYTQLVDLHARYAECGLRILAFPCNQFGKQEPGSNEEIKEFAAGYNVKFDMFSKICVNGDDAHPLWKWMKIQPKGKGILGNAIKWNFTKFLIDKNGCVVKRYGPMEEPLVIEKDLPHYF
Chain of Metallo-beta-lactamase type 2 (Klebsiella pneumoniae) (C7C422 whole entry, looked up): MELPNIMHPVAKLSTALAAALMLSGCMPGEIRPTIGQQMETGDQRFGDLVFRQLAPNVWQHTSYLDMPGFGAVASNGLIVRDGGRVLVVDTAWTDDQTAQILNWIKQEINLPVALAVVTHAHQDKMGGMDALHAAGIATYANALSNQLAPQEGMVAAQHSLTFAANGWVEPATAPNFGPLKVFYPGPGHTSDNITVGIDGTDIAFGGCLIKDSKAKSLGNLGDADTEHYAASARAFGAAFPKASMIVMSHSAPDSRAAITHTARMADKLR
Chain of Glutathione peroxidase 1 (Homo sapiens) (P07203 whole entry, looked up): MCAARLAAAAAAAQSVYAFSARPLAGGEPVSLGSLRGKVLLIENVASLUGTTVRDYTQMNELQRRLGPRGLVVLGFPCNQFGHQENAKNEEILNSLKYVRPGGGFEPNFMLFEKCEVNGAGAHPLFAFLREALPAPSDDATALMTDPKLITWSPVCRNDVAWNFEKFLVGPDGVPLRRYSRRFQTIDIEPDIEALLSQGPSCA

Take `O=S(=O)(c1cccc2cnccc12)N1CCCNCC1`: the Potency result in experiment [1], in experiment [2] and in experiment [3] was “inactive” in each case.
Consider `CC(C)(C)C(=O)OCOP(=O)(COCCn1cnc2c(N)ncnc21)OCOC(=O)C(C)(C)C`, for which the call in [4] was inactive. Further, the Potency result in experiment [2] and in [3] was “inactive” in each case. The Potency is 6620 nM (active) in experiment [5], 83.3 nM (active) in experiment [6], 935 nM (active) in experiment [7] and 105 nM (active) in experiment [8].
Turning to `Clc1ccccc1CN1CCc2sccc2C1`, the Potency entry in experiment [1], in [2] and in experiment [3] was “inactive” throughout.
As for `CCN[C@H]1C[C@H](C)S(=O)(=O)c2sc(S(N)(=O)=O)cc21`, the Potency entry in experiment [1], in experiment [2], in experiment [3], in experiment [5], in [6] and in experiment [8] was “inactive” throughout.
As to `CC(C)Cn1cnc2c(N)nc3ccccc3c21`, the Potency entry in [1], in [2], in experiment [3] and in experiment [5] was “inactive” in each case. Also, the values for the Potency in [7] and in [8] were 5260 nM (active) and 4180 nM (active), respectively.
`CCN(CC)CCn1c(=O)c(Cc2ccc(OC)cc2)nc2ccccc21`: in [9], the molecule was classed as inactive. The Potency entry in [2], in [3], in experiment [5], in [7] and in experiment [8] was “inactive” in each case.
For `CC(C)(Sc1cc(C(C)(C)C)c(O)c(C(C)(C)C)c1)Sc1cc(C(C)(C)C)c(O)c(C(C)(C)C)c1`, the Potency result in experiment [1], in experiment [2], in experiment [3], in experiment [5] and in [8] was “inactive” throughout. The Potency in [6] is 5260 nM (active).
For the molecule `CC1CC2C3CCC4=CC(=O)C=C[C@]4(C)[C@@]3(F)[C@@H](O)C[C@]2(C)[C@@]1(O)C(=O)CO` (some centres undefined), the result in experiment [9] was inactive. In addition, the Potency entry in experiment [2], in [3] and in experiment [7] was “inactive” each time. Besides, the Potency in experiment [8] is 833 nM (active).
For `O=C(O)C1CCCN(CCC=C(c2ccccc2)c2ccccc2)C1` (centres undefined), in experiment [9], the molecule was classed as inactive. Moreover, the Potency result in [2], in [3], in experiment [5], in experiment [6], in experiment [7] and in [8] was “inactive” each time.
As for `CCCCS(=N)(=O)CCC(N)C(=O)O` (centres undefined), the molecule was classed as inactive in [9]. Besides, the Potency result in experiment [2], in experiment [3], in experiment [5], in experiment [6] and in [8] was “inactive” throughout.
As for `CCN1CCCC1CNC(=O)c1cc(S(N)(=O)=O)ccc1OC` (centres undefined), the call in [9] was inactive. Also, the Potency entry in [2], in experiment [3], in [6], in experiment [7] and in [8] was “inactive” each time.
Turning to `NC(=O)c1cccc(N)c1`, the Potency entry in [1], in experiment [2], in experiment [3], in experiment [6], in [7] and in experiment [8] was “inactive” throughout. Besides, the outcome in experiment [9] was inactive.
For the molecule `OCc1ccc(-c2nn(Cc3ccccc3)c3ccccc23)o1`, the call in [9] was inactive. The Potency result in experiment [2], in [3], in experiment [5] and in experiment [7] was “inactive” each time. Moreover, the Potency in [6] was 20900 nM (active).
With `Cc1nnc(C(=O)NC(C)(C)c2nc(C(=O)NCc3ccc(F)cc3)c(O)c(=O)n2C)o1`, the Potency result in experiment [1], in experiment [2], in experiment [3], in experiment [12], in experiment [5] and in experiment [6] was “inactive” in each case. Moreover, in experiment [7], the Potency result was “inactive”. For the same molecule, the molecule was classed as inactive in experiment [10] and in experiment [11]. The Potency in [8] is 4.2 nM (active).
